Legend:
Assay in all cases: log2 ratio of Biotin-Ahx-Ub-VS probe labelling (fragment/DMSO); higher = less target engagement (more negative = stronger competition), active = hit call of the paper (q ≤ 0.05, log2 ratio ≤ -1)
Settings in all cases: compound concentration: 200 uM; treatment time: 3 h
[1] = molecular target: T1, USP42 (UniProt Q9H9J4)
T1 sequence (whole entry): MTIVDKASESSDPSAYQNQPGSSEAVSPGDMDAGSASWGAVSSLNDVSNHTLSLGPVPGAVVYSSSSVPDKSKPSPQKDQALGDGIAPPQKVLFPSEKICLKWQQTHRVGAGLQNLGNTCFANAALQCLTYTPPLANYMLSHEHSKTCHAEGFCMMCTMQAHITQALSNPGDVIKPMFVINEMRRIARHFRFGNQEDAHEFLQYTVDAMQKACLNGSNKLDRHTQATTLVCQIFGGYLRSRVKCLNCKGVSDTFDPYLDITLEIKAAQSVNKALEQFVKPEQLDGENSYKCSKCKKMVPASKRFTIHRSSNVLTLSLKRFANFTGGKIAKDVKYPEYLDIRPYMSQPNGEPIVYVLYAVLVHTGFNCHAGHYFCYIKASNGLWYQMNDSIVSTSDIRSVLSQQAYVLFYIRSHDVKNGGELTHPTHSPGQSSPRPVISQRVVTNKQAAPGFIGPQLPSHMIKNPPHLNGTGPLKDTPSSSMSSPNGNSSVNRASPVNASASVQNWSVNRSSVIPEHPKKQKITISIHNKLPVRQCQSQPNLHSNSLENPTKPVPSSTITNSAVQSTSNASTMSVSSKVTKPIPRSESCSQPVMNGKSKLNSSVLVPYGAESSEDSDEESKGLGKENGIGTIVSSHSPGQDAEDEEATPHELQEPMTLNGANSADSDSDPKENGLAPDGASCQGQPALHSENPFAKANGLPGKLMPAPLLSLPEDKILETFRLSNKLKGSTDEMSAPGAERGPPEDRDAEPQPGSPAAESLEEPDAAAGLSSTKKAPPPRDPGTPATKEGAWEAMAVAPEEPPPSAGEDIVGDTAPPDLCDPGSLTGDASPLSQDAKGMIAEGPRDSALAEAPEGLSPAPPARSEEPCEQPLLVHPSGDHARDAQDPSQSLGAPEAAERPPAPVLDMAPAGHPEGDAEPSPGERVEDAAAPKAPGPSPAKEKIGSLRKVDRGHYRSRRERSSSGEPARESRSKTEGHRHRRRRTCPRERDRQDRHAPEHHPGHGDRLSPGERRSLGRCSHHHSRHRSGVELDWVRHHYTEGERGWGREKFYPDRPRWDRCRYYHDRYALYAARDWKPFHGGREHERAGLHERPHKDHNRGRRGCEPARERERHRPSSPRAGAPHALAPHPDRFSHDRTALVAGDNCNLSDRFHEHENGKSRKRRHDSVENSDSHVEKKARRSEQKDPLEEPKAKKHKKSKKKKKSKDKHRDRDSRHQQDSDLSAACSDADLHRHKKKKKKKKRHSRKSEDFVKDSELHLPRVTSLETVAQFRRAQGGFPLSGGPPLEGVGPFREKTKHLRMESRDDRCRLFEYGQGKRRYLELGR
Method in brief: (§1)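 Labelled DUBs from HEK293T lysate were NeutrAvidin-enriched, digested with LysC and trypsin, and run by diaPASEF LC-MS/MS. Before that, each 495 µg sample in Tris/CHAPS/IGEPAL buffer with protease inhibitors was treated in triplicate with fragment at 200 µM or vehicle for 3 h, then with Biotin-Ahx-Ub-VS at 0.5 µM final for 1 h. Values are average log2 ratios of fragment over vehicle by unpaired t-test, based on global-median-normalised Spectronaut label-free quantities from proteins with ≥2 unique peptides.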

[2] = molecular target: USP46 (UniProt P62068)
Chain of USP46 (P62068 whole entry): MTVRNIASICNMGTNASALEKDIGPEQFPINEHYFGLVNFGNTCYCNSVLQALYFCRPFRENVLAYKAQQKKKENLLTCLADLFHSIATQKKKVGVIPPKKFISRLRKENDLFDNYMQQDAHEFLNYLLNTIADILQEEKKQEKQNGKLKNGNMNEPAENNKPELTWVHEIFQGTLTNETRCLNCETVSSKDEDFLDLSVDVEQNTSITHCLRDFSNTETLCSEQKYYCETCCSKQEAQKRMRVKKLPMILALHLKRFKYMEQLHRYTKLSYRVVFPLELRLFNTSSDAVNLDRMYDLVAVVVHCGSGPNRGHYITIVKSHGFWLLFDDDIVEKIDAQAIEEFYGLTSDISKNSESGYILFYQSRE
Method in brief: as §1

[3] = molecular target: T2, USP47 (UniProt Q96K76)
T2 sequence (whole entry): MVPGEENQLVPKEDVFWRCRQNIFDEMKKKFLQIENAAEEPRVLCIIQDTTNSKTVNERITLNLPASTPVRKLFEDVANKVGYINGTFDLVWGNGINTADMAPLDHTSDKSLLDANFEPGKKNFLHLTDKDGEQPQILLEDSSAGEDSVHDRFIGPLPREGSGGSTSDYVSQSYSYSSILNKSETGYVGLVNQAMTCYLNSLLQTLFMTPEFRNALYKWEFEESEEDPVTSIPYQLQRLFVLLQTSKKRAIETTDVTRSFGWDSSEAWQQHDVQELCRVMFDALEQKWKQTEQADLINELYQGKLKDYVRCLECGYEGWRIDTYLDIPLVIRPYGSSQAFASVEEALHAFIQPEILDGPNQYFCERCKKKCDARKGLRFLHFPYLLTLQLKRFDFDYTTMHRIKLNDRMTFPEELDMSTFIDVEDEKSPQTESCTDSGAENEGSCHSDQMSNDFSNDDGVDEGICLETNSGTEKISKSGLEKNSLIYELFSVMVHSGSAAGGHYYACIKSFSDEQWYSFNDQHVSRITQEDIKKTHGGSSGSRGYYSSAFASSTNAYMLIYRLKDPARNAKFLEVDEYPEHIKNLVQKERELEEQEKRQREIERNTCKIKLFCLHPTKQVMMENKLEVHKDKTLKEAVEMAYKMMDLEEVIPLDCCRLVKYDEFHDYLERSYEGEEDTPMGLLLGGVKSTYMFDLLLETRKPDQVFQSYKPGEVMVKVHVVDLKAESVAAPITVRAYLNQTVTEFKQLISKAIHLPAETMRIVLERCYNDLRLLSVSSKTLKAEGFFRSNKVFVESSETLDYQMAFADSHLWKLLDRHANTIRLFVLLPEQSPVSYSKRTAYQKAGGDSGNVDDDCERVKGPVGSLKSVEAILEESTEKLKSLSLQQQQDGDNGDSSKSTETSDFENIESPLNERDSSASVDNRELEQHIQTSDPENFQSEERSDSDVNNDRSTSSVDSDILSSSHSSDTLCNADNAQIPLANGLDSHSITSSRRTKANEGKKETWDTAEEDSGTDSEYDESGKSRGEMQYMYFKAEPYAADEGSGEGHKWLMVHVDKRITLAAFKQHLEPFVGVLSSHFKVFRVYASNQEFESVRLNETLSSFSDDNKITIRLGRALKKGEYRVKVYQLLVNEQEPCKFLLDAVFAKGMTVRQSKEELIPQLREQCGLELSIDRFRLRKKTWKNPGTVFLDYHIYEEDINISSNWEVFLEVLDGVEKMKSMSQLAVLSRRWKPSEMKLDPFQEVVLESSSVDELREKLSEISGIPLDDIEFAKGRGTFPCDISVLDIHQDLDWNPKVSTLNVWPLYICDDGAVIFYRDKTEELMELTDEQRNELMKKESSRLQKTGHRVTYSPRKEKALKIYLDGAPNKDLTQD
Method in brief: as §1

[4] = molecular target: T3, USP48 (UniProt Q86UV5)
T3 sequence (whole entry): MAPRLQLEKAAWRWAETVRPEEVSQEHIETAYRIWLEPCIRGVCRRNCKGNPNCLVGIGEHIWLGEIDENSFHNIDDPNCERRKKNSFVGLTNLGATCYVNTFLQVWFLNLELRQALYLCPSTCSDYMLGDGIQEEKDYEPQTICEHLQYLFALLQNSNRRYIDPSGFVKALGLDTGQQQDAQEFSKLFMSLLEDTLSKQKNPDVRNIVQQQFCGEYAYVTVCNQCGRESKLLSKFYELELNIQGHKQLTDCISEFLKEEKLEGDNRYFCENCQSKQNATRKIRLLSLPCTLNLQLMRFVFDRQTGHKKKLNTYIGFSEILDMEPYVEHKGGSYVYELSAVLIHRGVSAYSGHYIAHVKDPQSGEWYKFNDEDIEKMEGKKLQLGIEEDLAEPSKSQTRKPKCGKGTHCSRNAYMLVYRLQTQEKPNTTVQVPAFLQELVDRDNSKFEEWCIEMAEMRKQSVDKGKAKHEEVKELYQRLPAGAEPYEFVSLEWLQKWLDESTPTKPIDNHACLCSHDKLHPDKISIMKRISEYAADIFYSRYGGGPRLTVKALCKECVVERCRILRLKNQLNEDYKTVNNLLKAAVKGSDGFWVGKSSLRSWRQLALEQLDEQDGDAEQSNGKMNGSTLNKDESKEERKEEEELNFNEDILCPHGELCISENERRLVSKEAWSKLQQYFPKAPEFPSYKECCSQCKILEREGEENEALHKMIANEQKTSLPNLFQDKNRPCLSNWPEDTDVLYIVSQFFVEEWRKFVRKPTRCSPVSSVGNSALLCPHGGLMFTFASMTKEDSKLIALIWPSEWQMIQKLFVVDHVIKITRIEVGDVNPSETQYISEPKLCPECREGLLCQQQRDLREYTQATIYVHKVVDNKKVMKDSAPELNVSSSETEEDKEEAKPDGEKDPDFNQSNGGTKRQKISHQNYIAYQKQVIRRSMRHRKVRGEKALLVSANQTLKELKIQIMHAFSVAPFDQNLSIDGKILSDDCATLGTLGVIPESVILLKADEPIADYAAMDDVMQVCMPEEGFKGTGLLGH
Method in brief: as §1

[5] = molecular target: T4, USP5 (UniProt P45974)
T4 sequence (whole entry): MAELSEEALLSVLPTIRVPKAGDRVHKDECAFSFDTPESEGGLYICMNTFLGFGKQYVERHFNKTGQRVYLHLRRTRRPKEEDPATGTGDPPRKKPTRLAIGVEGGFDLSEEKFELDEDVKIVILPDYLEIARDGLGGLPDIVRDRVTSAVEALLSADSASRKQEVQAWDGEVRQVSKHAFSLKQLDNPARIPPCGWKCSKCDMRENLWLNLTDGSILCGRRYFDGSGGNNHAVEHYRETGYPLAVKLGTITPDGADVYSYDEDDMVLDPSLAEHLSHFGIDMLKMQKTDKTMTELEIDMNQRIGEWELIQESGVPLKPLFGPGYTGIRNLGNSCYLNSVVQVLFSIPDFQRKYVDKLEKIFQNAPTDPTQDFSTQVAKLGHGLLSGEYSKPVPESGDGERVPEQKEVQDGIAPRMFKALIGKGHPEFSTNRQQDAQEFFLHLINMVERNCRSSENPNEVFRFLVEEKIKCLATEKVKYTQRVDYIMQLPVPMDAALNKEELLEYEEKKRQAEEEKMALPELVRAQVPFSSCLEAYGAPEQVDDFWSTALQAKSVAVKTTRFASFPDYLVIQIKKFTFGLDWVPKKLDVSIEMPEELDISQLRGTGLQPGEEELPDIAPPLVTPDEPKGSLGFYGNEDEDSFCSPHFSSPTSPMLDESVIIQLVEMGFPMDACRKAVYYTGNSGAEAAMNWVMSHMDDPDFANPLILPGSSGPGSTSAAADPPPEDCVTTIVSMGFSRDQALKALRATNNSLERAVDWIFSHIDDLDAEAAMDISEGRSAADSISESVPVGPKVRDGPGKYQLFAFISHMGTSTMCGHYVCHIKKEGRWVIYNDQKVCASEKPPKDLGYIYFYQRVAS
Method in brief: as §1

[6] = molecular target: USP54 (UniProt Q70EL1)
Chain of USP54 (Q70EL1 whole entry): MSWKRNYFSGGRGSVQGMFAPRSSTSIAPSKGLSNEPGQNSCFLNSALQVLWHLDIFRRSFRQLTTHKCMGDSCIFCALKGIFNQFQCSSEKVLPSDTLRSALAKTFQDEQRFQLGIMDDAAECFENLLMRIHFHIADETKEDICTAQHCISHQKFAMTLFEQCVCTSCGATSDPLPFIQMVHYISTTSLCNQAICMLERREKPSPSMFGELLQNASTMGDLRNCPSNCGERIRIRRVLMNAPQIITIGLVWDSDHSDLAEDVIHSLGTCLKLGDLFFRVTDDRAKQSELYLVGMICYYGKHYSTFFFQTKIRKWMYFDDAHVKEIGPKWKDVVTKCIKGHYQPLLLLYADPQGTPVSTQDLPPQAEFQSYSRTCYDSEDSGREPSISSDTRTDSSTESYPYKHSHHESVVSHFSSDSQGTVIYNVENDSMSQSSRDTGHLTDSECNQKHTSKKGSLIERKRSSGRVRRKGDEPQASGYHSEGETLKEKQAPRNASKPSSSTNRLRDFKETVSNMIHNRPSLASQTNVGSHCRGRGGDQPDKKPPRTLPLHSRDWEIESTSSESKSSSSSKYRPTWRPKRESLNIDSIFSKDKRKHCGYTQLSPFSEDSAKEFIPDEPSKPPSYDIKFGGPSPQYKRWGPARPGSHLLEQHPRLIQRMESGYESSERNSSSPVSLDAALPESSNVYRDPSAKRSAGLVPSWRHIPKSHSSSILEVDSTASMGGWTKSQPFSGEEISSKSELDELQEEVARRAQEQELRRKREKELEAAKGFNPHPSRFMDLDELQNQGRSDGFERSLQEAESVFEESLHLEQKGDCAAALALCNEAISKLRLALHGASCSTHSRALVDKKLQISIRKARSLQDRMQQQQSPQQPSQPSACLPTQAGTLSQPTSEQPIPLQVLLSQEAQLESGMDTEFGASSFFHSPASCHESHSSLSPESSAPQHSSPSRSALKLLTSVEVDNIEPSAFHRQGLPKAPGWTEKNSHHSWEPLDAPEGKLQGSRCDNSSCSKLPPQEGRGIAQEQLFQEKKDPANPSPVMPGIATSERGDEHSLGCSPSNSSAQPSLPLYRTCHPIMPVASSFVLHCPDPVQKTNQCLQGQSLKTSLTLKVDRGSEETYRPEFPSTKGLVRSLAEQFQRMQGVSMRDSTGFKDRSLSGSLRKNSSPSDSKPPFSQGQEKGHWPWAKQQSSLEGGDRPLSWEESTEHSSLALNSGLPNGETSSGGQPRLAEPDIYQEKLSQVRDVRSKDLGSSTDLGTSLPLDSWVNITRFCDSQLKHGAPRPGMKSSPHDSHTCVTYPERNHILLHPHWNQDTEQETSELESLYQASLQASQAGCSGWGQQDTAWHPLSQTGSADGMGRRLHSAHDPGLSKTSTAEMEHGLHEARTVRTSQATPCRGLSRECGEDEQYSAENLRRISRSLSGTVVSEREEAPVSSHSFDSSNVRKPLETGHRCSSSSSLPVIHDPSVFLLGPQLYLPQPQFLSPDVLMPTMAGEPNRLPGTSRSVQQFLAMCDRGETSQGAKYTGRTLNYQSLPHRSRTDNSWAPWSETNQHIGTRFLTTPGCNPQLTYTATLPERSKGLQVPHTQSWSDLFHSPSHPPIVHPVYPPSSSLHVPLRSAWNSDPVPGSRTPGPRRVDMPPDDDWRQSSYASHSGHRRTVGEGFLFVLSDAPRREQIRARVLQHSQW
Method in brief: as §1

[7] = molecular target: USP7 (UniProt Q93009)
Chain of USP7 (Q93009 whole entry, looked up): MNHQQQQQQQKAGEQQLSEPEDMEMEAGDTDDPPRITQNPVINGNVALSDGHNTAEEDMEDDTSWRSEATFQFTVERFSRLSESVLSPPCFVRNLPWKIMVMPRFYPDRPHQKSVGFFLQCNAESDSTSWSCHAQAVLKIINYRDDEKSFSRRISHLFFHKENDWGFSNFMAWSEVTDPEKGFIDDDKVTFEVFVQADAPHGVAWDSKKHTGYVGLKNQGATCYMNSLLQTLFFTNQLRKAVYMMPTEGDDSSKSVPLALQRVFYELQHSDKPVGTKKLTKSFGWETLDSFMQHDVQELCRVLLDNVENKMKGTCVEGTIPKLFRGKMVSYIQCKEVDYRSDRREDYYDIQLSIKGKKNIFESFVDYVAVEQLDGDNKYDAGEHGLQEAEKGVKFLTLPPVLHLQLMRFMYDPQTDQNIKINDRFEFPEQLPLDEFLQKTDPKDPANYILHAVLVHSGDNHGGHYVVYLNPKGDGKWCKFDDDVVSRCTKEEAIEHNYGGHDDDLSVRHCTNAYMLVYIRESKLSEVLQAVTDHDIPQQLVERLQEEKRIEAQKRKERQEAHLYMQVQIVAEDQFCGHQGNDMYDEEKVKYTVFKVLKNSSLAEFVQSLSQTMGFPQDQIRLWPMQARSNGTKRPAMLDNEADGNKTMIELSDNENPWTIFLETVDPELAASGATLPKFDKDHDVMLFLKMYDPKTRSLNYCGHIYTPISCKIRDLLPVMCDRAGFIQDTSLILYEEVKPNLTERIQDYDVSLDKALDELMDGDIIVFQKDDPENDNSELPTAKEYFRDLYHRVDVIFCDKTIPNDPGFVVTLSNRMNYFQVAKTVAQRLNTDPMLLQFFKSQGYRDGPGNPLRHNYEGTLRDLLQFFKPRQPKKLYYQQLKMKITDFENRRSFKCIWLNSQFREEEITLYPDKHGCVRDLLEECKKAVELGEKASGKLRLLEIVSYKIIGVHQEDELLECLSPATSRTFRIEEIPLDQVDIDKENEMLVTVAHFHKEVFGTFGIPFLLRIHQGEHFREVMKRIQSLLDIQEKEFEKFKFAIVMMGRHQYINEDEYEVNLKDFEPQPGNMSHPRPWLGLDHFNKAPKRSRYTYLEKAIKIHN
Method in brief: as §1

[8] = molecular target: T5, USP8 (UniProt P40818)
T5 sequence (whole entry): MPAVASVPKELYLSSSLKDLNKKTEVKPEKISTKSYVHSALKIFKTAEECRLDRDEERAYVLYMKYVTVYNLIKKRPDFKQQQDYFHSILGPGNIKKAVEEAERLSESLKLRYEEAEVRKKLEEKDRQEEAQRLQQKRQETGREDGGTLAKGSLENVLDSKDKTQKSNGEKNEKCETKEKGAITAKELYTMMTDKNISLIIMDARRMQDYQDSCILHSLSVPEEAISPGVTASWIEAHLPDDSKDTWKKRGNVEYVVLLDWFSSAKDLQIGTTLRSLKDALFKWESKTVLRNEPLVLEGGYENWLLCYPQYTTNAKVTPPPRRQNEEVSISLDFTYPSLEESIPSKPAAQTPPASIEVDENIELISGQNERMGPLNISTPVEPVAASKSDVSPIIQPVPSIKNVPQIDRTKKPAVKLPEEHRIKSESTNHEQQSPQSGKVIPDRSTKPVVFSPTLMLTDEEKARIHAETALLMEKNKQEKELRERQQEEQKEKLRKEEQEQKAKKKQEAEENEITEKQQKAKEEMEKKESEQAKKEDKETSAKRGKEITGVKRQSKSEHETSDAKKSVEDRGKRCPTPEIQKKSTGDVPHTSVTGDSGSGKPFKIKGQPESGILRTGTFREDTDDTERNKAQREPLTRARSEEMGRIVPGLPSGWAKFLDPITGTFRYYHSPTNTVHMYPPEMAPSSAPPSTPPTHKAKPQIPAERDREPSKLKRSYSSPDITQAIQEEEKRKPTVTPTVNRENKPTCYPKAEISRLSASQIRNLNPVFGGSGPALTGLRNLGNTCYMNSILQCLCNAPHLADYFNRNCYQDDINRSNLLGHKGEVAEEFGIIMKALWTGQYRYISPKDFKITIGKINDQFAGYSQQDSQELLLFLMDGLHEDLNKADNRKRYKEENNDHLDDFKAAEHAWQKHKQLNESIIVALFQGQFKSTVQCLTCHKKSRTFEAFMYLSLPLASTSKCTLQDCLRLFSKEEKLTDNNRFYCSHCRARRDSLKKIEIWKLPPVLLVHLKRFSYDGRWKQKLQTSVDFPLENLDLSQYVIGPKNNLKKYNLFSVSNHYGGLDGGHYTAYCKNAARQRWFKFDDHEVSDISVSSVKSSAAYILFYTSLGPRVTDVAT
Method in brief: as §1

[9] = molecular target: USP9X (UniProt Q93008)
Method in brief: as §1

[10] = molecular target: UniProt O00487
Chain of UniProt O00487 (O00487 whole entry): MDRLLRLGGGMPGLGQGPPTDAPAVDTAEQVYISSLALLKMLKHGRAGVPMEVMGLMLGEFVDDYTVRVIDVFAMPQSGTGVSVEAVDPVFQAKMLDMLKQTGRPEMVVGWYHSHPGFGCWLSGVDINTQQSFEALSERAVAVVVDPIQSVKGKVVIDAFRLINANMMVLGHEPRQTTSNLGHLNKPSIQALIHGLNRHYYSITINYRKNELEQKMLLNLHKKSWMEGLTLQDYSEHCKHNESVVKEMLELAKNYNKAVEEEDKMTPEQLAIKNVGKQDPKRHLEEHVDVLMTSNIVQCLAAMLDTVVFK
Method in brief: as §1

Measured: log2 ratio of Biotin-Ahx-Ub-VS probe labelling

O=C(CCl)N1CCCC2CCCCC21 (stereo not given)
inactive: [1] 0.484 | [2] -0.132 | [3] -0.696 | [4] -0.516 | [5] 0.0316 | [6] 0.268 | [7] -0.486 | [8] -0.0438 | [9] -0.183 | [10] -0.107
